“And” between values parts separate entries of the source, which are not always exact repeats. Identical values can stand only once. About 83,000 compounds went through this panel and 20% of them were active in at least one assay; those are over-represented in the sample as a whole.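 Growth was measured after 48 h exposure to one concentration of compound in 96-well plates. Values under 10 count as active.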 The source made the active and inactive calls.

Test systems include SR leukemia; RPMI-8226 leukemia; OVCAR-8 ovarian; OVCAR-5 ovarian; SK-OV-3 ovarian; IGROV1 ovarian; OVCAR-3 ovarian; HS 578T breast; NCI/ADR-RES ovarian; T-47D breast; BT-549 breast; MDA-MB-435 melanoma; SW-620 colon; MCF7 breast; HCT-116 colon; HCC-2998 colon; KM12 colon.
Assay in all cases: NCI-60 one-dose screen, 48 h (100 = growth as untreated, 0 = no growth, -100 = all killed)
A further assay relates to OVCAR-4 ovarian. To be noted: 10 µM unless noted.

In the case of `Cc1cccc(/C=C\C(=O)c2ccc(Cl)cc2)c1`, the growth in the assay with SR leukemia (10 µM unless noted) is 36% (inactive) and 3.37% (active); in the assay with RPMI-8226 leukemia (10 µM unless noted) it was 26.1% (inactive); with OVCAR-8 ovarian (10 µM unless noted) it was 101% (inactive) and 100% (inactive); in the assay on OVCAR-5 ovarian (10 µM unless noted), 93.5% (inactive) and 98.5% (inactive); with OVCAR-4 ovarian it was 89.1% (inactive) and 103% (inactive); in the assay with SK-OV-3 ovarian (10 µM unless noted) it was 108% (inactive) and 104% (inactive). The growth was 101% (inactive) and 92.7% (inactive) in the assay on IGROV1 ovarian (10 µM unless noted); 96.6% (inactive) and 101% (inactive) in the assay on OVCAR-3 ovarian (10 µM unless noted); 112% (inactive) and 102% (inactive) in the assay with HS 578T breast (10 µM unless noted); 101% (inactive) and 99.2% (inactive) in the assay with NCI/ADR-RES ovarian (10 µM unless noted); 93.8% (inactive) and 91.9% (inactive) in the assay on T-47D breast (10 µM unless noted); 82.9% (inactive) with BT-549 breast (10 µM unless noted). Also, the growth in the assay with MDA-MB-435 melanoma (10 µM unless noted) was 95.6% (inactive) and 84.4% (inactive); in the assay with SW-620 colon (10 µM unless noted) it was 89.3% (inactive) and 69% (inactive); in the assay with MCF7 breast (10 µM unless noted), 51.5% (inactive) and 73.7% (inactive); in the assay with HCT-116 colon (10 µM unless noted) it was 52.5% (inactive) and 62.3% (inactive); with HCC-2998 colon (10 µM unless noted), 95% (inactive) and 98.2% (inactive); in the assay with KM12 colon (10 µM unless noted), 96.3% (inactive) and 95.1% (inactive).

`COc1ccc2ccccc2c1/C=N/N1CCCCC1`: the growth is 108% (inactive) in the assay on SR leukemia (10 µM unless noted); 91.3% (inactive) in the assay on RPMI-8226 leukemia (10 µM unless noted); 95.4% (inactive) in the assay on OVCAR-8 ovarian (10 µM unless noted); 98.7% (inactive) in the assay with OVCAR-5 ovarian (10 µM unless noted); 99.5% (inactive) in the assay with OVCAR-4 ovarian; 111% (inactive) with SK-OV-3 ovarian (10 µM unless noted). In addition, the growth is 116% (inactive) in the assay with IGROV1 ovarian (10 µM unless noted); 103% (inactive) in the assay on OVCAR-3 ovarian (10 µM unless noted); 98.5% (inactive) with HS 578T breast (10 µM unless noted); 90.9% (inactive) in the assay with NCI/ADR-RES ovarian (10 µM unless noted); 94.2% (inactive) in the assay with T-47D breast (10 µM unless noted); 102% (inactive) in the assay on BT-549 breast (10 µM unless noted). Besides, the growth is 99.1% (inactive) with MDA-MB-435 melanoma (10 µM unless noted); 103% (inactive) in the assay on SW-620 colon (10 µM unless noted); 84% (inactive) with MCF7 breast (10 µM unless noted); 102% (inactive) with HCT-116 colon (10 µM unless noted); 109% (inactive) in the assay with HCC-2998 colon (10 µM unless noted); 108% (inactive) in the assay with KM12 colon (10 µM unless noted).

Take `Cc1cc(O)c(C(C)C)cc1N`: the growth was 97.1% (inactive) and 115% (inactive) in the assay on SR leukemia (10 µM unless noted); 84.3% (inactive) and 92.6% (inactive) in the assay on RPMI-8226 leukemia (10 µM unless noted); 99.3% (inactive) and 106% (inactive) with OVCAR-8 ovarian (10 µM unless noted); 101% (inactive) and 103% (inactive) in the assay with OVCAR-5 ovarian (10 µM unless noted); 84.5% (inactive) in the assay on OVCAR-4 ovarian; 100% (inactive) in the assay on SK-OV-3 ovarian (10 µM unless noted). Besides, the growth with IGROV1 ovarian (10 µM unless noted) was 103% (inactive) and 114% (inactive); in the assay with OVCAR-3 ovarian (10 µM unless noted) it was 76.6% (inactive) and 116% (inactive); with HS 578T breast (10 µM unless noted), 120% (inactive) and 99.7% (inactive); with NCI/ADR-RES ovarian (10 µM unless noted), 102% (inactive) and 98.8% (inactive); in the assay on T-47D breast (10 µM unless noted), 16.1% (inactive) and 71.8% (inactive); with BT-549 breast (10 µM unless noted), 109% (inactive) and 98.1% (inactive). Further, the growth was 117% (inactive) and 98.9% (inactive) in the assay with MDA-MB-435 melanoma (10 µM unless noted); 109% (inactive) and 102% (inactive) in the assay with SW-620 colon (10 µM unless noted); 94.3% (inactive) and 92.7% (inactive) in the assay on MCF7 breast (10 µM unless noted); 87.2% (inactive) and 104% (inactive) in the assay with HCT-116 colon (10 µM unless noted); 105% (inactive) and 94.2% (inactive) in the assay on HCC-2998 colon (10 µM unless noted); 110% (inactive) and 114% (inactive) in the assay with KM12 colon (10 µM unless noted).

In the case of `Cc1nn(-c2ccc(Cl)cc2)c2ncnc(N/N=C/c3ccccc3O)c12`, the growth was 4.8% (active) and 5.64% (active) in the assay with SR leukemia (10 µM unless noted); 37.1% (inactive) and 11.7% (inactive) in the assay on RPMI-8226 leukemia (10 µM unless noted); 14.1% (inactive) and 14% (inactive) in the assay on OVCAR-8 ovarian (10 µM unless noted); 47.5% (inactive) and 52.7% (inactive) in the assay on OVCAR-5 ovarian (10 µM unless noted); 19.5% (inactive) and 21.9% (inactive) with OVCAR-4 ovarian; 4.44% (active) and 10.8% (inactive) in the assay with SK-OV-3 ovarian (10 µM unless noted). For the same compound, the growth with IGROV1 ovarian (10 µM unless noted) was 23.9% (inactive) and 4.47% (active); in the assay with OVCAR-3 ovarian (10 µM unless noted), 34.9% (inactive) and 26.7% (inactive); in the assay on HS 578T breast (10 µM unless noted), 81% (inactive) and 56.4% (inactive); with NCI/ADR-RES ovarian (10 µM unless noted), 19.1% (inactive) and 10.5% (inactive); with T-47D breast (10 µM unless noted), 13.3% (inactive) and 23.8% (inactive); with BT-549 breast (10 µM unless noted) it was 36% (inactive) and 36.4% (inactive). The growth was 27.3% (inactive) and 23.7% (inactive) in the assay on MDA-MB-435 melanoma (10 µM unless noted); 35.1% (inactive) and 31.5% (inactive) in the assay with SW-620 colon (10 µM unless noted); 8.28% (active) and 12.1% (inactive) in the assay with MCF7 breast (10 µM unless noted); 26.7% (inactive) and 21.6% (inactive) in the assay with HCT-116 colon (10 µM unless noted); 31% (inactive) and 39.7% (inactive) in the assay on HCC-2998 colon (10 µM unless noted); 28.4% (inactive) and 22.2% (inactive) with KM12 colon (10 µM unless noted).

As for `CC1(C)OB(c2ccc(Cn3cc(F)c(=O)[nH]c3=O)cc2)OC1(C)C`, the growth in the assay on SR leukemia (10 µM) is 106% (inactive); in the assay with SR leukemia (50 µM), 39.5% (inactive); in the assay on RPMI-8226 leukemia (10 µM) it was 107% (inactive); in the assay on RPMI-8226 leukemia (50 µM) it was 68.1% (inactive); with OVCAR-8 ovarian (10 µM), 106% (inactive); in the assay on OVCAR-8 ovarian (50 µM), 75.1% (inactive). Also, the growth in the assay with OVCAR-5 ovarian (10 µM) was 97.5% (inactive); in the assay with OVCAR-5 ovarian (50 µM), 70.4% (inactive); with SK-OV-3 ovarian (10 µM), 114% (inactive); in the assay with SK-OV-3 ovarian (50 µM), 69% (inactive); in the assay with IGROV1 ovarian (10 µM) it was 98.8% (inactive); in the assay on IGROV1 ovarian (50 µM) it was 44.1% (inactive). Besides, the growth is 104% (inactive) with OVCAR-3 ovarian (10 µM); 4.62% (active) in the assay on OVCAR-3 ovarian (50 µM); 100% (inactive) with HS 578T breast (10 µM); 37% (inactive) in the assay with HS 578T breast (50 µM); 102% (inactive) in the assay on NCI/ADR-RES ovarian (10 µM); 94.1% (inactive) in the assay on NCI/ADR-RES ovarian (50 µM). The growth with T-47D breast (10 µM) is 102% (inactive); in the assay with T-47D breast (50 µM), 49.3% (inactive); with BT-549 breast (10 µM), 104% (inactive); in the assay with BT-549 breast (50 µM) it was 40.1% (inactive); in the assay with MDA-MB-435 melanoma (10 µM), 83.6% (inactive); in the assay with MDA-MB-435 melanoma (50 µM), 4.27% (active). For the same compound, the growth was 95.8% (inactive) with SW-620 colon (10 µM); 34.2% (inactive) in the assay on SW-620 colon (50 µM); 100% (inactive) in the assay on MCF7 breast (10 µM); 19.1% (inactive) with MCF7 breast (50 µM); 101% (inactive) in the assay on HCT-116 colon (10 µM); 29.3% (inactive) with HCT-116 colon (50 µM). Moreover, the growth in the assay with HCC-2998 colon (10 µM) was 104% (inactive); with HCC-2998 colon (50 µM), 74.4% (inactive); in the assay with KM12 colon (10 µM), 99% (inactive); in the assay on KM12 colon (50 µM) it was 26.4% (inactive).

These data come from PubChem BioAssay (NCI).
